Screening results as filed in PubChem BioAssay.
BoNT-A LC inh2: inhibitors of Botulinum neurotoxin A light chain protease; multiplex microsphere protease substrate cleavage, flow cytometry; inhibition, % at 10 µM; 360,000 compounds, 0.17% hits; AID 588499
BoNT F protease: BoNT F light chain protease inhibition; inhibition, % at 10 µM; 360,000 compounds, 0.22% hits; Multiplex microsphere protease cleavage assay, flow cytometry; in the data active means inhibition above about 35%, passing the limit was not always enough; inconclusive means no clear call, values can overlap the other calls
Autofluor counter: compound fluorescence in toxin protease inhibitor counterscreen. compound autofluorescence counterscreen, microsphere flow cytometry; stronger effect = higher value. fluorescence intensity (test concentration not listed). AID 624483. 360,000 compounds, 3.1% hits; in the data active means fluorescence intensity above about 16000; inconclusive means no clear call, values can overlap the other calls
GDH-TPI inh: GDH-TPI coupled enzyme inhibition counter-screen; inhibition, % at 4.8 µM; GDH-TPI coupled enzyme counterscreen, NADH absorbance; 360,000 compounds, 1.2% hits; AID 588335; in the data active means inhibition above about 30%
Mtb FBA inh: inhibitors of M. tuberculosis fructose-bisphosphate aldolase; purified M. tuberculosis FBA, fluorescence read-out; 360,000 compounds, 2.3% hits; AID 588726; P9WQA3; inhibition, % at 1 µM; in the data active means inhibition above about 27%
Anthrax LF prot: anthrax lethal factor protease inhibition. AID 588501. multiplex microsphere protease cleavage assay, LF. 360,000 compounds, 0.12% hits. inhibition, % at 10 µM. P15917
Of the large screens only hits and unclear results are named; the others gave an inactive call. The list is not random: actives were taken first. Their share in the collection is about 6.7%. Unless noted, no stated cut-off is given here; in the data, active means inhibition above about 30%; inconclusive means no clear call, values can overlap the other calls; inactive means below that.

CC1Oc2ccccc2N(CC(=O)NCCCN2CCOCC2)C1=O (stereo unspecified)	none
COC(=O)CC1SC(=O)NC1=Nc1ccccc1 (stereo unspecified)	Autofluor counter 23324
O=C(CC(C(=O)O)C1CCCO1)NCc1ccccc1 (stereo unspecified)	BoNT F protease inconclusive
CC(CC(=O)Nc1ccc(Cl)c([N+](=O)[O-])c1)c1ccccc1 (stereo unspecified)	none
Cn1ncc(Br)c1C(=O)Nc1c(F)c(F)cc(F)c1F	BoNT-A LC inh2 inconclusive, Autofluor counter 21682
C=CCN(CC=C)C(=S)NCCc1ccc(OC)c(OC)c1	none
Cc1cccc(S(=O)(=O)c2c(N)n(/N=C/c3ccccc3)c3nc4ccccc4nc23)c1	Autofluor counter 16348
CCN(CC)c1ccc(NC(=O)c2ccco2)cc1	BoNT-A LC inh2 inconclusive, Autofluor counter 20274
COc1ccc(S(=O)(=O)NCCC(=O)OCc2cc(=O)oc3cc(C)ccc23)cc1[N+](=O)[O-]	none (no result: BoNT-A LC inh2, BoNT F protease, Autofluor counter, Anthrax LF prot)
Cn1c2c(c3ccccc31)CCSC2=O	Autofluor counter 22095
CCOC(=O)N1CCN(S(=O)(=O)CCNC(=O)c2ccc(OC)cc2)CC1	BoNT-A LC inh2 inconclusive, BoNT F protease inconclusive, Autofluor counter inconclusive, Anthrax LF prot inconclusive
ClCCN(CCCl)c1ccc(C=NNc2ncccn2)cc1	GDH-TPI inh 57
COc1ccccc1N1C(=O)NC(=O)/C(=C\c2cnn(-c3ccccc3)c2)C1=O	none
Cc1ccc(C(=O)Nc2ccc(N3CCCCC3)cc2)cc1	none
O=C(C1CC1)N1CCC(C(O)(c2ccccc2)c2ccccc2)CC1	BoNT-A LC inh2 inconclusive, Autofluor counter 21864
CC1=CC=CN2C1=NC(=O)CC2(C)C(=O)N(CC(=O)NC1CCCC1)Cc1ccccc1 (stereo unspecified)	Mtb FBA inh 152
Cn1nnnc1SCCNCc1ccc(Cl)cc1	BoNT-A LC inh2 inconclusive, Autofluor counter 17333
Cc1cccn2c(=O)c3cc(C(=O)NC4CCS(=O)(=O)C4)sc3nc12 (stereo unspecified)	Mtb FBA inh 191.8
COc1cc(/C=C2/SC(=S)N(CC(=O)NC(C)(C)C)C2=O)cc(OC)c1OC	BoNT-A LC inh2 31
CCOC(=O)CSc1nnc2c3ccccc3n(C)c2n1	BoNT F protease inconclusive
Cc1ccc(OCc2cc(C(=O)NC3CCCCC3)no2)cn1	none
CCCn1c(=N)c(S(=O)(=O)c2ccc(F)cc2)cc2c(=O)n3cccc(C)c3nc21	none
CS(=O)(=O)NC1c2cccc3cccc(c23)C1N1CCOCC1 (stereo unspecified)	none
Cc1ccccc1N(Cc1ccccc1F)S(C)(=O)=O	Autofluor counter 23221
O=C(NCCNC1CCC(c2ccccc2)CC1)c1cccs1 (stereo unspecified)	none
CCC(=O)Nc1ccc(C(=O)NNC(=O)CCCCC(=O)NNC(=O)c2ccc(NC(=O)CC)cc2)cc1	none
CCc1ccc(NC(=O)C(=S)NC2CCCCC2)cc1	none
BrC(/C=C\c1ccccc1)=N/Nc1nc(N2CCOCC2)nc(N2CCOCC2)n1	GDH-TPI inh 45
COc1cc(N2CCCC2)c(OC)cc1/C=C(/C#N)c1cccc(F)c1	BoNT F protease 48, Autofluor counter 23531
COc1cccc(N2C(=O)C(CC(=O)Nc3ccccc3)N(C3CCCCC3)C2=O)c1 (stereo unspecified)	Autofluor counter 19391
COc1ccc(/C=C2\SC(=S)N(CCCC(=O)Nc3ccccn3)C2=O)cc1OC	BoNT-A LC inh2 39
COc1ccc2cc(C(c3nnnn3Cc3ccc(F)cc3)N3CCCCCC3)c(=O)[nH]c2c1 (stereo unspecified)	none
O=C(CN1C(=O)S/C(=C\c2ccccc2)C1=O)NC1CCS(=O)(=O)C1 (stereo unspecified)	none
CCOC(=O)C1Nc2ccccc2C2c3ccccc3CC12 (stereo unspecified)	Mtb FBA inh 33.4
O=[N+]([O-])c1ccc(N2CCN(C(=S)Nc3ccc(F)cc3F)CC2)cc1	none
O=C(NCc1ccccc1C(F)(F)F)C1CCC(=O)N(C2CCCCCC2)C1 (stereo unspecified)	none
COC(=O)c1ccc(NC(=O)CSCc2ccc(C)cc2)cc1	Autofluor counter 22818
O=C(NCCCn1ccnc1)c1cc(-c2ccncc2)nc2ccccc12	none
CCOc1ccc(NC(=O)CN2CCN(CC(=O)Nc3ccc4c(c3)OCCO4)CC2)cc1	none
Cc1ccccc1-n1c(O)c(C=Nc2ccc3c(c2)OCO3)c(=O)[nH]c1=O	BoNT-A LC inh2 inconclusive, Autofluor counter 22656, GDH-TPI inh 33
N#C/C(=C\c1ccc[nH]1)Sc1nc2ccccc2s1	none
Cc1ccc(C)c(NC(=S)NC(NC(=O)/C=C/c2ccccc2)C(Cl)(Cl)Cl)c1 (stereo unspecified)	none
CCc1c(C)sc(NC(=O)CSc2nc3c(c(C(F)(F)F)n2)CCc2ccccc2-3)c1C#N	Autofluor counter 21133
CCCCN(CC)c1nc(N)c(C#N)c(CC#N)c1C#N	none
Cc1cc([N+](=O)[O-])ccc1-c1ccc(C2Nc3ccccc3C(=O)N2O)o1 (stereo unspecified)	none
Cc1ccc(C(=O)ONc2ccc(N=NC(=O)c3ccccc3O)cc2)cc1	none
Cc1c(OCC(=O)N2CCC(C(=O)O)CC2)ccc2c1oc(=O)c1ccccc12	Mtb FBA inh 142
Cc1nn(CCOc2ccccc2)c(=O)n1-c1ccc(F)cc1	none
Cc1cc(C)n2cc(CSCc3ccccc3)nc2n1	Mtb FBA inh 160
O=C(CN1C(=O)/C(=C\C=C\c2ccccc2)SC1=S)Nc1ccc(F)cc1	BoNT-A LC inh2 33.6
CCOc1ccccc1NC(=O)COc1cccc(-n2cnnn2)c1	Autofluor counter 23672
CCCCOC(=O)CSc1n[nH]c(=O)[nH]c1=O	Autofluor counter 23897
Cn1nc(C(F)(F)F)c(/C=N/OCc2c(Cl)cccc2Cl)c1Cl	none
CS(=O)(=O)c1cnc2c(-c3ccc(F)cc3)cnn2c1N	BoNT-A LC inh2 inconclusive, Autofluor counter 20368
CCOc1ccc(NC(=O)COc2ccc(-n3cnnn3)cc2)cc1	BoNT-A LC inh2 inconclusive, BoNT F protease inconclusive, Anthrax LF prot inconclusive
C=CCn1c2ccccc2c2nnc(SCC(=O)OC)nc21	none
CC(C)NC(=O)NC(=O)CSc1nnc(COc2ccccc2F)n1C(C)C1CC2CCC1C2 (stereo unspecified)	none
COc1cc(C(=O)N/N=C/c2ccc(OC(=O)c3ccccc3)c(OC)c2)ccc1O	none
COc1cccc2[nH]c3c(N4CCCCC4)ncnc3c12	none
c1ccc(-c2ncc(-c3ccn[nH]3)s2)cc1	Mtb FBA inh 139
CC(=O)c1ccc(NS(=O)(=O)Cc2ccccc2)cc1	GDH-TPI inh 35.0
O=C1/C(=C/c2cccnc2)Oc2cc(OS(=O)(=O)c3ccc(Cl)cc3)ccc21	Autofluor counter 21029
Cc1cccc(NC(=O)CN2C(=O)NC3(CCCCCCC3)C2=O)c1C	none
Cc1nc2ccc(NC(=O)Cc3ccccc3F)cc2s1	none
CC(/C=N/NC(=O)c1nnn(-c2nonc2N)c1CN(C)C)=C\c1ccco1	BoNT-A LC inh2 inconclusive, BoNT F protease inconclusive, GDH-TPI inh 35, Anthrax LF prot inconclusive
COc1ccc(OCC(=O)Nc2ccc3c(c2)nc(CCN2CCOCC2)n3C)cc1	none
Cc1c(OCC(=O)NCC2CCC(C(=O)O)CC2)ccc2c3c(c(=O)oc12)CCC3 (stereo unspecified)	none
